Results reported in ChEMBL document CHEMBL3433997, “St. Jude Leishmania screening dataset” (2016).

target: Glucose transporter (Leishmania mexicana) (UniProt O61059); experiment: ST_JUDE_LEISH: Cytotoxicity at 2uM final concentration against transgenic Leishmania Mexicana promastigotes LmGT2 that are glucose transport deficient and complemented with the L. Mexicana glucose transporter 2. Activity is measured by DNA content using SYBR green in vitro; format: functional

| Compound | inhibition [%] |
| --- | --- |
| COc1ccc(C(=O)Nc2ccc3nc(N4CCCCC4)cc(C)c3c2)cc1[N+](=O)[O-] | 2 |
| Cc1cc(C(F)(F)F)n2nc(C(=O)N(Cc3cncn3Cc3ccccc3F)CC3CC3)cc2n1 | -0.18 |
| NS(=O)(=O)c1cncc(-c2ccc3nccc(-c4cn[nH]c4)c3n2)c1 | 6.63 |
| Fc1ccc2[nH]c(-c3cccc(-c4cccc(CN5CCN(c6ccncc6)CC5)c4)c3)nc2c1 | 0.3 |
| Nc1c2ccccc2nc2ccc(Cl)cc12 | 9.04 |
| c1ccc(-c2cccnn2)cc1 | 1.72 |
| Cc1ccc(C2(C)CN(CCCOc3cccc(-c4ccc(C(=O)NC(C)C)cc4)c3)CCO2)cc1 (stereo not given) | 0.85 |
| Cc1ccccc1C1CCN(C2CCC(NC(=O)/C=C/c3ccc(C(F)(F)F)cc3F)CC2)CC1 (stereo not given) | 0.34 |
| Cc1[nH]c(C)c(-c2ccc(CCc3ccc(F)cc3F)cc2)c(=O)c1Cl | -0.68 |
| COc1ccc(-c2cncc3ccc(C(=O)NCc4ccncc4)nc23)cc1 | 2.69 |
| CCc1ccc(CN2CCC(NC(=O)c3cc(-c4ccc(N(C)C)cc4)cs3)C2)cc1 (stereo not given) | 6.01 |
| Cc1ccc2c(OCCN3CCC(Cc4cc5c(cc4F)OCC(=O)N5)CC3)cc(F)cc2n1 | 3.85 |
| Cc1ccc(S(=O)(=O)N2CCN(C(=O)c3cc(-c4ccccc4)n[nH]3)CC2)cc1 | 2.37 |
| CCC(C)OC(=O)C1=C(C)NC2=C(C(=O)CC(c3ccc(OC)c(OC)c3)C2)C1c1ccc(O)cc1 (stereo not given) | 1.8 |
| O=C(Nc1cccc(F)c1)NC1CCN(c2ccnc3cc(Cl)ccc23)CC1 | 1.75 |
| O=C(/C=C/c1ccc(Cl)c(Cl)c1)NCCCCCN1CCCC(CNC(=O)Nc2ccc(C(F)(F)F)cc2)C1 (stereo not given) | 1.39 |
| COc1ccc(CNCCc2cccs2)cc1-c1ccc(S(=O)(=O)NCCN2CCCC2)s1 | 4.66 |
| O=C(/C=C/c1ccc(F)cc1)NC1CCC(CCN2CCCN(c3ccc(C(F)(F)F)cn3)CC2)CC1 (stereo not given) | -1.02 |
| COc1ccc(NC(=O)Nc2ccc(-c3ccc(-c4nc5ccccc5[nH]4)cc3)cc2)cc1 | 2.97 |
| CO/C(=C\C=C\c1cc2cc(Cl)ccc2[nH]1)C(=O)NCCCN1CCN(c2cc(Cl)ccc2OC)CC1 | -1.6 |

| Compound | inhibition [%] |
| --- | --- |
| O=C(/C=C/c1cccc2ccccc12)NCCCCCN1CCC(c2c[nH]c3ccccc23)CC1 | 2.9 |
| Cc1cc(I)ccc1Nc1nc2nonc2nc1Nc1ccc(I)cc1C | 9.11 |
| CC(CN(C)C)C(=O)Nc1ccc(-c2ccc(-c3nc4cc(F)ccc4[nH]3)cc2)cc1 (stereo not given) | 2.85 |
| COc1ccc(-c2cc3ncnc(N4CCN(CCN5CCCC5)CC4)c3s2)cc1 | 0.9 |
| CCOc1cc(NCCCNc2ncc([N+](=O)[O-])cc2C)nc2ccccc12 | 0.83 |
| CCc1cc(CNC2CCN(CCc3c(F)cnc4ccc(OC)nc34)CC2)cc2c1OCCO2 | 19.9 |
| Fc1ccccc1C=NN=c1cc[nH]c2ccc(C(F)(F)F)cc12 | 2.13 |
| c1ccc2c(c1)cc(CNCCCN1CCN(CCCNCc3cc4ccccc4c4ccccc34)CC1)c1ccccc12 | -0.41 |
| COc1cc(-n2cnc3cc(-c4ccc(Cl)cc4)sc3c2=O)ccc1OCCN1CCC(c2cccc(NC(C)=O)c2)CC1 | 3.05 |
| O=C(O[C@@H]1CN[C@H](C#Cc2cc3ncnc(Nc4ccc5c(cnn5Cc5cccc(F)c5)c4)c3s2)C1)N1CCCC1 | -1.8 |
| CN(Cc1ccccc1)C(=O)CCNS(=O)(=O)c1cc(Br)cnc1N | 6.07 |
| CC(C)CCNC(=O)C1Cc2c([nH]c3ccc(Br)cc23)C2(CCN(CCc3ccccc3)CC2)N1 (stereo not given) | 0.26 |
| CCCCCN1C(=O)C(c2ccccc2)(c2ccccc2)N=C1N | 4.92 |
| CN(C(=O)Cc1ccc(Cl)cc1)C1CCN(CCCCCNC(=O)/C=C/c2ccc(Cl)c(Cl)c2)CC1 | 1.99 |
| CNC(=O)Cc1ccc(C(=O)Nc2cccc(-c3ccc(-c4nc5cccc(C)c5[nH]4)s3)c2)cc1 | 1.79 |
| CN(C)C(=O)CCCn1c(CNCCCNc2cc(=O)c3ccccc3[nH]2)cc2c(Cl)cc(Cl)cc21 | 2 |
| COc1ccc2nccc([C@@H](O)CN3CCC(NS(=O)(=O)c4cc(Br)c(Br)s4)CC3)c2c1 | 1.8 |
| CNS(=O)(=O)c1ccc2c(c1)nc(C1CCN(CC3CCC(NC(=O)/C=C/c4ccc(Cl)c(Cl)c4)CC3)CC1)n2C (stereo not given) | 3.47 |
| CCOC(=O)c1c(C)n(-c2ccccc2)c2ccc(O)cc12 | 0.95 |
| Cc1cc(=O)c(-c2ccc(Oc3ccc(OC(F)(F)F)cc3)cc2)c(C)[nH]1 | -1.38 |
